This passage reports activity change results from PubChem BioAssay AID743279 (National Center for Advancing Translational Sciences (NCATS), 2014).

The whole screen tested about 360,000 compounds, of which about 17,000 (4.7%) were called active. Inconclusive results (about 5%) are left out. The sample as a whole holds a higher share of actives than the screen did. Values without a mark were called inactive. No stated cut-off is given here; in the data, active means activity change below about -50%; inconclusive means mostly about -30% to -49%; inactive means weaker than that.
On the % scale 0 is the no-effect control and ±100 the full control effect.

The nature of the assay: qHTS for Inhibitors of Inflammasome Signaling: IL-1-beta AlphaLISA Primary Screen. The conditions noted are these: THP-1 LPS/ATP IL-1B secretion, 16 h; at 57.5 µM, active compounds read low. The procedure, abridged: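 THP-1 cells pretreated 1 hr with compounds (up to 57.5 uM final), then stimulated with LPS (250 ng/mL final) plus ATP (1.25 mM final); secreted IL-1B measured by AlphaLISA after 16 hr, decreased signal indicating inhibition.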
Take `CCC(C)NC(=O)c1ccc(NC(=O)CC2SC(N3CCCCC3)=NC2=O)cc1` (stereo not drawn): the activity change is -15.8%.

As to `O=C(NCCN1CCN(C(=O)c2cccc([N+](=O)[O-])c2)CC1)C(=O)NCc1ccc(Cl)cc1`, the activity change is -11.8%.

For `O=C(COC(=O)c1ccccc1)c1ccc2c(c1)OCCO2`, the activity change was -8.63%.

Regarding `OCC1(Cc2ccccc2C(F)(F)F)CCN(Cc2cccc3cnccc23)CC1`, the activity change was -72.4% (active).

As for `COc1ccccc1-n1cnc2cc(NS(=O)(=O)c3ccccc3)ccc21`, the activity change is -2.81%.

Consider `O=C(O)C(c1cccs1)C1(O)CCCCC1` (stereo not drawn), for which the activity change is 5.75%.

As to `CCOC(=O)C1=CC[C@@H](c2ccccc2)N(S(=O)(=O)c2ccc(C)cc2)[C@H]1c1cccc(OC)c1`, the activity change was 2.13%.

`Cc1ccc2nc(-c3ccco3)c(Cc3cccc(Cl)c3)n2c1`: the activity change was -21.3%.

`CC1CN(CCOc2ccccc2[N+](=O)[O-])CC(C)O1` (stereo not drawn): the activity change is 7.14%.

In the case of `O=[N+]([O-])c1ccc(CN2CC(N3CC=CC3)CS2(=O)=O)cc1` (stereo not drawn), the activity change is -24.5%.

Turning to `COc1ccc(/C=C/C(=O)OCC(=O)N2CCN(S(=O)(=O)c3ccc(C)cc3C)CC2)cc1OC`, the activity change is 1.01%.

`COc1cccc(/C=C2\SC(=S)N(CCCC(=O)N3CCOCC3)C2=O)c1`: the activity change was -22.2%.

On to `O=C(Nc1ccc(F)cc1)c1ccc(S(=O)(=O)NCc2cccnc2)cc1`, for which the activity change is -4.04%.

As to `Cc1cccc2cc(CN(Cc3nnnn3Cc3ccccc3)C3CCCC3)c(=O)[nH]c12`, the activity change was -64.3% (active).

Turning to `CCC(CO)Oc1cc(NC(=O)c2cccc3ccccc23)c2ncn(C(C)C)c2c1` (stereo not drawn), the activity change is -67.6% (active).

As for `O=C(/C=C/c1ccc(Cl)c([N+](=O)[O-])c1)c1ccc(O)cc1`, the activity change was -99.9% (active).

Turning to `C#CCOCCOCCOCCNc1nc(N2CCN(C(=O)Cn3cc(CCO)nn3)CC2)nc(N2CCN(C(=O)[C@H](CCCCN)n3cc(CCCC)nn3)CC2)n1`, the activity change was 2.45%.

On to `COC(=O)c1ccc(C23CC4(C2)[C@H](CN(Cc2cccnc2)[C@@H]4c2ccccc2)C3c2ccc(Cl)nc2)cc1` (stereo partly drawn), for which the activity change was 24%.

Take `Cc1cc(C)cc(NC(=O)C(c2ccccc2)N2CCN(CC(=O)N3CCCC3)CC2)c1` (stereo not drawn): the activity change was 15.8%.

In the case of `COCCNC(=O)/C(C#N)=C/c1nc(N(C)C)n(-c2ccc(F)cc2)c1Cl`, the activity change was -69.9% (active).

On to `Clc1cccc(Cc2c(-c3cccc(Cl)c3)nc3ccc(Cl)cn23)c1`, for which the activity change is 64.9%.

Consider `Oc1ccccc1N1CCN(c2ncnc3sc(-c4ccccc4)cc23)CC1`, for which the activity change is -28.1%.

For `c1ccc(-c2ccccc2OCCN2CCCCC2)cc1`, the activity change was -0.581%.

For `CC(C)c1cc(C(N)=O)c(NC(=O)c2cccc(COc3ccc(Br)cc3)c2)s1`, the activity change is -75.7% (active).

Consider `CCn1c2ccccc2c2cc(NC(=O)COC(=O)c3ccccc3Br)ccc21`, for which the activity change is -18.9%.

For the molecule `NC(=O)C1(Nc2ccc([N+](=O)[O-])cc2)CCCC1`, the activity change was -4.02%.

As for `C=CCSc1nsc(NC(=O)Nc2cccc(C(C)=O)c2)n1`, the activity change was -100% (active).

For `O=C(Nc1c(Br)cc2c(c1Br)Cc1ccccc1-2)C(F)(F)F`, the activity change is 17.9%.

For `CC(C)C[C@@H]1COc2cc(N3CCC[C@@H]3CO)ccc2S(=O)(=O)N1`, the activity change was 24.4%.

Take `Cc1ccc(-c2ccc(CN3C(C(C)C)C(=O)N(Cc4cn(CCC5OCCCO5)nn4)CCS3(=O)=O)cc2)cc1` (stereo not drawn): the activity change was 13%.

`COc1ccc(-c2ccc(CNCCCN3CCOCC3)o2)cc1Cl`: the activity change was -66% (active).

On to `CC(C)(C)OC(=O)CNC(=O)c1[nH]cnc1C(=O)N[C@@H](Cc1ccccc1)C(=O)OCc1ccccc1`, for which the activity change was 52.8%.

Regarding `CCOC(=O)CNC(=O)N1c2ccccc2Sc2ccccc21`, the activity change is -21%.

Take `COC(=O)c1cccc(N2C(=O)C3C4C=CC(CC4)C3C2=O)c1` (stereo not drawn): the activity change was 15.7%.

As to `Cc1ccc(CN2CC(C(=O)N3CCN(S(=O)(=O)c4ccccc4)CC3)CC2=O)cc1` (stereo not drawn), the activity change is -19.1%.

For `Cc1ccc(S(=O)(=O)CCC(=O)Nc2nnc(CC(C)C)s2)cc1`, the activity change was -3.21%.

Consider `Cc1nc2ccccc2c(-c2ccccc2)c1C(=O)c1ccccc1`, for which the activity change is 29.5%.

Consider `CCN(CC)CCCNC(=O)c1cc2c(=O)[nH]c3ccc(C)cc3c2s1`, for which the activity change is -65.6% (active).

Turning to `OC(CNCC1CCCO1)Cn1c2ccc(Br)cc2c2cc(Br)ccc21` (stereo not drawn), the activity change is -62.5% (active).

On to `COc1cc2[nH]c(=O)n(Cc3ccc(C(=O)NC4CCN(Cc5ccccc5)CC4)cc3)c(=O)c2cc1OC`, for which the activity change was 2%.

As for `O=C1CCCC2=C1C(c1ccccc1)n1c(s/c(=C/c3cccc(F)c3)c1=O)=N2` (stereo not drawn), the activity change is 2.6%.

Turning to `COc1ccc(NC(=O)C2Cc3c(-c4ccc(Cl)cc4)ccnc3O2)cc1` (stereo not drawn), the activity change was -7.31%.

For `Cc1cccc(C)c1-n1nnnc1C1(C)CCC(=O)N1CCOc1ccccc1` (stereo not drawn), the activity change was 33.1%.

For `O=C(NCc1cccnc1)c1cc(C2CCCN(C(=O)C3CCCCC3)C2)on1` (stereo not drawn), the activity change was -24.1%.

Take `COc1ccc(COC(=O)NC(C(=O)O)c2ccccc2)cc1` (stereo not drawn): the activity change was 7.03%.

For the molecule `COc1ccccc1-c1cc(NC(C)=O)c2ncc(-c3ccc(F)cc3)n2c1`, the activity change was -21.1%.

In the case of `O=C(NCC1CCCCC1)c1cc(S(=O)(=O)N2CCCCC2)ccc1N1CCOCC1`, the activity change is -0.256%.

For the molecule `CN(C)c1ccc(/C=N/NC(=O)c2ccc(Cn3cc(Br)cn3)o2)cc1`, the activity change was -53% (active).

Take `CCCCn1c(N)c(N(CC(C)C)C(=O)c2ccc(Br)o2)c(=O)[nH]c1=O`: the activity change was -3.41%.

Turning to `CCCCCc1ccc(-c2ccc(C(=O)O)cc2)nc1`, the activity change was 46.9%.

Regarding `CCCN(CCC)CC(O)COc1ccccc1C(=O)Nc1ccccc1` (stereo not drawn), the activity change is -6.43%.

With `Cc1cccc(C)c1NC(=S)N1CCCCCC1`, the activity change is 5.87%.

`COc1cccc(CNC(=O)COC(=O)CN2C(=O)NC3(CCCCC3C)C2=O)c1` (stereo not drawn): the activity change is 8.38%.

With `CCCCn1c(N)c(N(CC(C)C)C(=O)c2ccc(-n3c(C)ccc3C)cc2)c(=O)[nH]c1=O`, the activity change was -61.6% (active).

In the case of `O=C(Nc1cnn(Cc2ccc(Cl)cc2)c1)C1CCCC1`, the activity change is -16.9%.

With `CN(Cc1nc2ccccc2c(=O)[nH]1)Cc1cc(=O)oc2ccc3ccccc3c12`, the activity change was 0.506%.

Turning to `Cc1cccc(NC(=S)NC23CN4CN(CN(C4)C2)C3)c1`, the activity change is -14.8%.

As to `Cc1ccc(S(=O)(=O)N2CC3C(=O)C[C@@H](c4ccccc4Cl)N(S(=O)(=O)c4ccc(C)cc4)C3CC2c2ccccc2)cc1` (stereo partly drawn), the activity change is -22%.

Consider `CC(Oc1cccc(NC(=O)c2cccs2)c1)C(=O)c1ccccc1` (stereo not drawn), for which the activity change is -60.1% (active).

As for `CC(NC(=O)COc1ccccc1)C(=O)NC1=NCCS1` (stereo not drawn), the activity change was -56.1% (active).

`Cc1cc2[nH]ncc2cc1NC(=S)NC(=O)c1ccccc1`: the activity change is -1.02%.

As to `CCOC(=O)C(C)n1cnc2scc(-c3ccc(C)c(C)c3)c2c1=O` (stereo not drawn), the activity change is -7.25%.

Turning to `COc1ccc(C(=O)CN2C(=O)NC3(CCc4ccccc43)C2=O)c(OC)c1` (stereo not drawn), the activity change is -22.2%.

Consider `COc1cccc(-c2cc3nc(NCc4ccccc4OC)n(C)c(=O)c3s2)c1`, for which the activity change is 0.83%.

On to `COc1ccc(NC(=O)CN(C)C(=O)CNC(=O)C2CCCCC2)cc1`, for which the activity change result is “inactive”.

On to `Cc1cccc(NS(=O)(=O)c2ccc(C)c(C(=O)NCC(c3ccccc3)N(C)C)c2)c1` (stereo not drawn), for which the activity change was -29.1%.

Take `COc1ccc(N2CCC(N3CCN(C)C(CCO)C3)CC2)cc1` (stereo not drawn): the activity change is 15.4%.

In the case of `COc1cc2c(cc1OC)C(/C=C/c1ccco1)=NCC2`, the activity change was -75.5% (active).

With `COc1cccc(-c2cnc3c(NC(C)=O)cc(-c4cccc(NC(C)=O)c4)cn23)c1`, the activity change was 10.8%.

On to `CCc1cccc(C)c1NC(=O)COC(=O)CNC(=O)c1cccs1`, for which the activity change is 16.5%.

Turning to `O=C(CCl)Nc1ccc(Sc2ccc(NC(=O)CCl)cc2)cc1`, the activity change was -101% (active).

With `O=C(/C=C/c1cn(-c2ccccc2)nc1-c1ccc2c(c1)OCCO2)NCCCN1CCOCC1`, the activity change was -92.2% (active).

Take `Cc1c(Cl)cccc1NC(=S)NCC(O)c1ccccc1` (stereo not drawn): the activity change was -6.92%.

On to `COc1ccc(Cl)cc1-n1c(C)cc(C(=O)OCC(=O)N2CC(=O)Nc3ccccc32)c1C`, for which the activity change was -23.3%.

For the molecule `CCN(C(=O)COC(=O)c1cc(NS(=O)(=O)c2ccc(Cl)c([N+](=O)[O-])c2)ccc1O)C1CCCCC1`, the activity change is -98.5% (active).

With `COc1ccc(C(O)c2nc(-c3ccc4c(c3)OCO4)cs2)cc1` (stereo not drawn), the activity change was -22.4%.

Consider `CCOC(=O)C1=NOC(Cn2cc(C(C)=O)c(=O)[nH]c2=O)C1` (stereo not drawn), for which the activity change was -0.897%.

For `CC(=O)Nc1ccc(-c2ccnc3c2CC(C(=O)NC(C)C)O3)cc1` (stereo not drawn), the activity change is -17%.

As for `CC(=O)N1CCN(CC(=O)Nc2ccc(SC(F)F)cc2)CC1`, the activity change is 8.74%.

Turning to `COc1ccc2occ(C(=O)c3ccc(N=C(C)N(C)C)cc3)c2c1`, the activity change was -57% (active).

For `C[C@H](CO)N1C[C@H](C)[C@@H](CN(C)Cc2ccc3c(c2)OCO3)OCc2cnnn2CCCC1=O`, the activity change was 19.4%.

Regarding `Cc1ccc(S(=O)(=O)N2CCN(C(=O)COC(=O)c3c(C)cc(C)cc3C)CC2)c(C)c1`, the activity change is -9.93%.

As for `COc1ccc(NC(=S)NC2CCS(=O)(=O)C2)cc1` (stereo not drawn), the activity change was 7%.

As for `CN(C)CCCOc1ccc(-c2ccc3nccn3c2)cn1`, the activity change is -5.3%.

As to `CCN(CC)S(=O)(=O)c1ccc(NC(=O)c2cccnc2Cl)c(NC(=O)c2cccnc2Cl)c1`, the activity change is -102% (active).

In the case of `COc1ccc(C(=O)NCC(=O)N/N=C/c2cccnc2)cc1`, the activity change was 16.9%.

As for `COC(=O)Cc1ccc(NC(=S)NCc2ccccc2)cc1`, the activity change is 0.636%.

For `COc1cc(/C=C2/C(=O)ON=C2C)ccc1OCc1cccc(F)c1`, the activity change was -6.27%.
